From PubChem
A selection: hits, their analogues and other compounds. The true share with any hit is near 1.9%.
PGE2 EP2 inh: human EP2 receptor antagonists, primary screen, TR-FRET cAMP, C6 glioma cells; Prostaglandin E2 receptor EP2 subtype (Homo sapiens), P43116; C6 glioma cells expressing human EP2; cells stimulated with saturating PGE2; inhibition, % at 25 µM; hit rate 0.52% among 260,000; AID 1422, 2008;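 active = percent inhibition above 40 after rounding to a whole number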;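 also: rat C6 glioma host cells with rolipram phosphodiesterase inhibitor present; the protocol text gives 20 µM as final concentration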
Target sequence (P43116 whole entry, looked up): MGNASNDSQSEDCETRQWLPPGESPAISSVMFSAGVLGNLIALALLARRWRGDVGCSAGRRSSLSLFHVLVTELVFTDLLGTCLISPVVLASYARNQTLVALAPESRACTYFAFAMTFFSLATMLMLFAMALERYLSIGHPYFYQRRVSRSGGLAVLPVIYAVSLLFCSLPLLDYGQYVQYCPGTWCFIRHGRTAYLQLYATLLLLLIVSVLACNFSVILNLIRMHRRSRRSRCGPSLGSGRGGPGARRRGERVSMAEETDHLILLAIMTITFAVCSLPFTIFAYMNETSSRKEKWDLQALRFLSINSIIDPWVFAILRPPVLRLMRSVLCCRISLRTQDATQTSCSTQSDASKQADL
Efa HMGR inh: inhibitors of E. faecalis class II HMGR, primary screen, biochemical, Enterococcus faecalis; purified E. faecalis HMGR, NADPH absorbance 340 nm kinetic; inhibition, % at 10 µM; hit rate 0.41% among 190,000;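 active = inhibition above a set limit, the median over all tested compounds plus 3 SD, cut at about 9.5% in these data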;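 also: enzyme runs in reverse so mevalonate oxidation gives rising NADPH absorbance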
m-calpain inh: inhibitors of pig calpain II, primary screen, biochemical, fluorogenic peptide substrate, 1536-well; purified calpain II, 30 min; inhibition, % at 16 µM; hit rate 0.37% among 220,000;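 active = inhibition above about 50%, limit read from the data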
Furin inhibitor: human furin inhibitors, primary screen, biochemical, fluorescence intensity; purified furin, fluorogenic substrate cleavage; inhibition, % at 20 µM or 30 µM; hit rate 0.061% among 220,000; AID 463115, 2010; in the data active = inhibition above about 25%
EP2 mod: EP2 receptor modulators, cAMP readout, primary screen, cell-based, HTRF cAMP, PGE2 stimulation; EP2-expressing cells, cAMP HTRF FRET, PGE2 co-stimulation; hit rate 0.83% among 260,000; Prostaglandin E2 receptor EP2 subtype (Homo sapiens), P43116; induction, % at 25 µM; AID 940, 2007;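 active = compounds whose cAMP rise, as percent of the full-agonist control response, exceeds 60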;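 also: rat C6 glioma line stably carrying human EP2 under a CMV promoter; the protocol text gives 20 µM as final concentration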
Numbers stand for hits; . = inactive; / = no result shown; ! = a repeat was not active.

SMILES	PGE2 EP2 inh	Efa HMGR inh	m-calpain inh	Furin inhibitor	EP2 mod
CCOC(=O)N1CCC2(CC1)C(C#N)=C(N)Oc1n[nH]c(C)c12	.	10.0	.	.	.
Cc1ccc(N2CCCn3c2cc(C)c(C#N)c3=O)cc1Cl	.	.	.	.	.
Oc1cc(-c2ccccc2)c2ccccc2c1	.	.	.	.	61
O=C(Nc1ccc(Cl)cc1)C1CCC(=O)N1Cc1ccccc1Cl (stereo not drawn)	.	.	.	.	.
CCCCNC(=O)CN1C(=O)NC(CCc2ccccc2)C1=O (stereo not drawn)	.	.	.	.	.
C/C(=N\[N-]C(=[SH+])SCc1ccccc1)c1ccccn1.[Cl][Cu]	88	/	/	/	.
CSC(SC)=C(C#N)C(=O)c1ccccc1	48.2	/	.	.	.
CCCc1nnc(NC(=O)C2c3ccccc3Oc3ccccc32)s1	.	/	/	/	.
O=c1c2c(-c3cccs3)csc2[nH]c(=S)n1-c1ccccc1	66	.	.	.	.
COc1cc(CN2CCc3sccc3C2C)ccc1OCCN1CCOCC1 (stereo not drawn)	.	/	/	/	.
CN1[C@@H](C(=O)N2CCCC2)C[C@@H](c2ccc(F)cc2)NS1(=O)=O	/	/	/	/	.
CC(Nc1nc(-c2ccccc2)nc2ccccc12)c1ccccc1 (stereo not drawn)	.	.	.	.	.
O=C(NC(=S)N(CC1CCC1)CC1CCCO1)c1cccc([N+](=O)[O-])c1 (stereo not drawn)	.	13.7	.	.	.
Nc1nc2c(c(=O)[nH]1)N[C@H](CCNc1ccc(C(=O)O)cc1)CN2	48.6	/	/	/	.
COc1cc(CC(=O)N2C3CCC2CC(O)(c2nccn2C)C3)cc(OC)c1OC (stereo not drawn)	/	/	/	/	.
COc1ccc(-c2ncc(CN3CCC(O)(c4ccccc4OC)CC3)cn2)cc1	.	/	/	/	.
CCOc1ccc(N(CC(=O)N2CCN(CC)CC2)S(=O)(=O)c2ccccc2)cc1	.	/	/	/	.
COc1ccc2[nH]c(=O)c(CN(CCO)C(c3nnnn3C3CCCCC3)C(C)C)cc2c1 (stereo not drawn)	.	/	/	/	.
Cc1ccccc1NC1=NC(=S)N(c2ccccc2)C12CCCCC2	.	.	.	.	62.0
Cc1ccc(NC(=O)/C(=C/c2cccc(Br)c2)NC(=O)c2ccco2)cc1	.	.	.	.	.
CCC1(C)CC2(CCCN(CCC(=O)c3ccccc3)C2)CCO1 (stereo not drawn)	80.6!	.	.	.	.
CC(C)(C)NC(=O)C(c1ccccn1)N(C(=O)c1csnn1)c1ccccc1F (stereo not drawn)	.	/	/	/	.
CCOC(=O)C(C(=O)NCC1CCCO1)C1CCCCC1 (stereo not drawn)	.	.	.	28	.
CCOc1ccc(-n2nnnc2SCC(=O)O)cc1	.	/	/	/	.
COc1ccc(NC(=O)N(CCCN2CCOCC2)Cc2cc3cc(C)ccc3[nH]c2=O)cc1	.	/	/	/	.
SMILES	PGE2 EP2 inh	Efa HMGR inh	m-calpain inh	Furin inhibitor	EP2 mod
CCOc1ccc(NC(=O)c2snc3c(=O)[nH]cnc23)cc1	.	/	/	/	.
OCCSc1nc(-c2ccccc2)nc2ccc(F)cc12	.	.	.	.	70.3!
CC1CCCCC1NC(=O)COn1nnc2ccc(Cl)cc21 (stereo not drawn)	.	.	.	.	.
CCN1/C(=C/c2ccc3cc(C)cc(C)c3[n+]2CC)Sc2cc(C)ccc21	110.2	.	.	.	.
COc1ccc(NC(=O)CSc2nc(C(C)C)nc3ccccc23)cc1OC	.	/	/	/	.
Cc1ccc(NC(=O)c2noc(C(C)C)c2[N+](=O)[O-])cc1	.	.	58.2	.	.
Cc1cc([N+](=O)[O-])c(C(C)(C)C)cc1N	.	.	.	.	.
Cc1ccc(C)c(N=Cc2ccc(-c3ccc([N+](=O)[O-])cc3)o2)c1	.	15.8	.	.	.
O=c1ccc2[n+]([O-])c3ccc(O)cc3oc-2c1	83	/	.	.	.
CCOC(=O)c1[nH]c(C)c(/C(O)=C2\C(=O)C(=O)N(CCCN3CCOCC3)C2c2cccs2)c1C (stereo not drawn)	88	/	.	.	.
CCN(C(=O)c1ccccc1)c1ccc([N+](=O)[O-])cc1	.	.	.	.	.
CCOC(=O)CSc1nc2c(C)c(C)ccc2cc1C	.	/	/	/	88
